Molecules are shown by their SMILES. Some of the results follow. Records with an inconclusive call do not appear. Active and inactive are the calls of the source. Calls come from the whole dose curve; as a rule, active = well fitted inhibition curve with a large enough effect; inconclusive = small, poorly fitted or top-dose-only effect; inactive = flat fitted curve, though single readings scatter.
% is set by controls: 0 for no effect and ±100 for the full control effect.

The nature of this assay: qHTS Assay for Inhibitors of Fructose-1,6-bisphosphate Aldolase from Giardia Lamblia: Coupling assay counterscreen confirmation (AID 2795). Note: nearly all actives have a fitted effect of over 55% in size. To be noted: GAPDH coupling enzyme counterscreen, biochemical; series mostly up to 57.5 µM; activity change, negative = inhibition: at the top concentration. The source says: NIH Chemical Genomics Center [NCGC]
NIH Molecular Libraries Probe Production centers Network [MLPCN]
Assay Provider: Osnat Herzberg, University of Maryland
The objective of this project is to obtain compounds that inhibit Giardia lamblia growth. G. lamblia is a human pathogen which afflicts impoverished nations; it is the most common cause of outbreaks of diarrhea in the United States. During the course of our study of potential drug targets in Giardia, we have identified the Class II (Zn2+ functions in electrophilic catalysis) fructose-1,6-bisphosphate aldolase (FBPA) as an excellent candidate for drug targeting. FBPA is a key glycolytic pathway enzyme, essential for G. lamblia survival. The human FBPA belongs to the Class I aldolases, which have a different substrate binding site structure and a radically different catalytic mechanism (employing a lysine-Schiff base intermediate). Therefore, affinity-based or mechanism-based inhibitors of the Giardia FBPA are expected not to interfere with the catalytic function of the human FBPA.
A glyceraldehyde-3-phosphate dehydrogenase/triose phosphate isomerase/NAD/arsenate coupled assay was adapted to the 1536-well HTP format for use in the primary screen. This was done by coupling it to a diaphorase/resazurin/resorufin reaction that can be monitored by fluorescence (excitation, 544 nm; emission, 590 nm). Compounds identified in this screen will be further evaluated by coupling the glycerol-3-phosphate/triose phosphate isomerase/NADH assay to a phenazine methosulfate/tetranitroblue tetrazolium color reaction. False positives due to the dehydrogenases and diaphorase inhibition will be eliminated, and selectivity assay will triage inhibitors of mammalian triose phosphate isomerase and the Class I FBPA. G. lamblia FBPA inhibitors identified by the in vitro analyses will be examined for growth inhibition of Giardia trophozoites, and for cytotoxicity in human cells.
This assay specifically addresses whether activity observed in the primary screen (AID 2451) is related to inhibition of the coupling assay used, as opposed to inhibition of aldolase. Actives in this assay are considered inconclusive for activity against aldolase. Hits from the primary screen was run in this assay to confirm their inactivity against the coupling assay.
Step,Parameter,Value,Description
1,Coupling enzyme reagent,2 uL,glyceraldehyde-3-phosphate
2,Compound,23 nL,3.68 nM-57.5 uM final concentration
3,Time,10 min,RT Incubation
4,Substrate/detection Reagent,2 uL,Substrate + enzyme coupling system + AmpLite Red kit
5,Time,20 min,RT Incubation
6,Detector,525 nm/598 nm (Fluorescence),ViewLux Fluorescence Read (Read 1)
1,Medium-binding black solid-bottom Kalypsys plates. FRD or Kalypsys dispenser.
2,Compound Library (10 mM ,1:5 dilution). Pin-transferred for a [final] range of 3.68 nM-57.5 uM.
4,FRD or Kalypsys dispenser, 2 uL of reaction mixture. Bottle kept at 4C and covered in foil to protect from light.
6,ViewLux Protocol 1194; Excitation filter wheel A (525/20 Pol; BODIPY TMR FP), Emission filter wheel B (598/25 S; BODIPY TMR FP S).
Keywords: Fructose-bisphosphate aldolase, FBPA , Giardia lamblia , Giardia, HTS, Inhibitors
`Oc1[nH]c2ccc(Br)cc2c1N=Nc1nn[nH]n1`: the “activity change, negative = inhibition” value was 7.05% (inactive). As for `Cc1ccc(OCCCCc2c(C)n[nH]c2C)cc1`, the figure is -1.86% (inactive). `CN1C(=O)/C(=C\c2ccc(-c3ccccc3)o2)SC1=S`: the “activity change, negative = inhibition” value was -6.29% (inactive). The result for `O=C(CSc1cccc[n+]1[O-])c1ccc(-c2ccccc2)cc1` reads 7.53% (inactive); that for `Cc1nc2ccc(NC(=S)N3CCC(C)CC3)cc2nc1C`, -26.3% (inactive).

Take `Cc1cccc(C)c1OCCN1CCOCC1`: the “activity change, negative = inhibition” value is -24.1% (inactive). The result for `O=C(Nc1ccccc1Cl)O/N=C(/c1ccccc1)c1ccccn1` reads -0.579% (inactive).

For the compound `CSc1n[nH]c(=S)n1N`, the “activity change, negative = inhibition” value is 2.87% (inactive). The result for `CC(C)(c1ccccc1)c1ccc(OCCN2CCCC2)cc1` reads 1.71% (inactive). As for `C=C(C)CNC(=S)N/N=C/c1ccccc1OCC(=O)O`, the figure is 3.6% (inactive); as for `CN1CCN(CCCCOc2ccccc2-c2ccccc2)CC1`, -10.8% (inactive). Take `CCS(=O)(=O)c1cc([N+](=O)[O-])c(Sc2ccccc2N)s1`: the “activity change, negative = inhibition” value is 5.69% (inactive). For the compound `Cn1c(=O)[nH]c(=O)c2c1[nH]c(=S)n2Cc1ccccc1`, the “activity change, negative = inhibition” value is -18.7% (inactive).

For `Cc1nnc(SCC2=C(C(=O)O)N3C(=O)C(NC(=O)Cn4nc(C)c(Cl)c4C)C3SC2)s1` (stereo not given), the “activity change, negative = inhibition” value was -0.591% (inactive). Take `COc1ccc(CN2CCN(Cc3ccc(OC)c(OC)c3OC)CC2)cc1`: the “activity change, negative = inhibition” value is -12.8% (inactive). As for `CCN(CC(=O)Nc1ccc(S(=O)(=O)N2CCCC2)cc1)CC(=O)Nc1cccc(OC)c1`, the figure is 6.83% (inactive). The result for `COc1ccc(OC)c(Nc2nc(-c3ccc(O)c(O)c3)cs2)c1` reads -19.6% (inactive). Consider `Oc1ccc2ccccc2c1N=Nc1nccs1`, for which the “activity change, negative = inhibition” value was -14.6% (inactive). As for `O=C(O)Cn1c(Cc2ccccc2)nc2ccccc21`, the figure is 3.77% (inactive); as for `O=S(=O)(c1ccc(NC(=S)NN=C(C2CC2)C2CC2)cc1)N1CCOCC1`, 11.1% (inactive). As for `COC(=O)CC1=NN(c2nc(C)cc(C)n2)C(=O)C1`, the figure is -14.1% (inactive); as for `Cc1cc(C)nc(N/N=C/c2ccc([N+](=O)[O-])o2)n1`, -22.2% (inactive); as for `COc1ccc(C(=O)NC(=S)N2CCCCC2c2cccnc2)cc1OC` (stereo not given), 9.92% (inactive).

As for `CCc1ccc2c(c1)C1(NN=C(c3ccccc3)S1)C(=O)N2` (stereo not given), the “activity change, negative = inhibition” value is 5.94% (inactive). In the case of `CC1CCCN(S(=O)(=O)c2ccc(C(=O)Nc3nnc(-c4ccncc4)o3)cc2)C1` (stereo not given), the “activity change, negative = inhibition” value is -9.85% (inactive). As for `Clc1cccc(CN2COc3c(cc(Cl)c4cccnc34)C2)c1`, the figure is -14.9% (inactive); as for `COc1cc(CN2CCN(Cc3ccc(C)cc3)CC2)c([N+](=O)[O-])cc1OC`, -0.157% (inactive); as for `CCN(CC(=O)NC(=O)NCc1ccccc1)Cc1nc2ccccc2c(=O)[nH]1`, 3.55% (inactive). As for `COc1ccccc1CN1CCN(Cc2cc(OC)c(OC)cc2OC)CC1`, the figure is 1.99% (inactive). `Cc1csc(NC(=O)CN2CCCCCC2)n1`: the “activity change, negative = inhibition” value was 6.29% (inactive). The result for `Cc1cc(C)c2c(=O)[nH]c(SCC(=O)Nc3ccc(Br)cc3)nc2n1` reads 13% (inactive); that for `Cc1ccc(S(=O)(=O)NNC(=S)NC(C)(C)C)cc1`, 5.83% (inactive); that for `COc1ccc(N=Nc2c(-c3ccc(OC)cc3)[nH]oc2=O)cc1`, 4.97% (inactive). On to `Cc1ccc(C(=O)Nc2nnc(C3=COCCO3)o2)cc1C`, for which the “activity change, negative = inhibition” value is -8.14% (inactive). With `Cc1cc(C)n(-c2ccc(Cl)c(C(=O)O)n2)n1`, the “activity change, negative = inhibition” value was -17.5% (inactive).

As for `O=C(CN1CCN(Cc2ccccc2)CC1)Nc1ccc(F)c(F)c1`, the “activity change, negative = inhibition” value is 6.58% (inactive). As for `O=c1nc(N/N=C/c2ccco2)cn[nH]1`, the figure is 5.45% (inactive); as for `CN(C)CCOc1ccc(Cl)cc1C(C)(C)C`, -9.12% (inactive); as for `Cn1nnc(NC(=S)NC(=O)c2ccccc2)n1`, -0.91% (inactive).

Take `O=C(NC(=S)Nc1ncccn1)c1ccccc1Br`: the “activity change, negative = inhibition” value was -4.28% (inactive).

(Values after PubChem BioAssay (NCATS).)
